In PubChem BioAssay (NCI) one finds growth data, which are given here for 16 compounds.

About 83,000 compounds went through this panel and 20% of them were active in at least one assay; those are over-represented in the sample as a whole.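 Interpretation: 100, growth as untreated; towards 0, rising growth inhibition; 0, no net growth; 0 to -100, cell death. Compounds scoring below 10 were considered active.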 Unmarked numbers belong to inactive results. Activity calls are given as the source filed them.

Holding throughout (assay): NCI-60 one-dose screen, 48 h (100 = growth as untreated, 0 = no growth, -100 = all killed)
Common to all, as to settings: 10 µM unless noted

For experiment [1], the system named is T-47D breast.
For experiment [2], the system named is BT-549 breast.
Experiment [3] relates to MDA-MB-435 melanoma.
Experiment [4] concerns SW-620 colon.
The test system of experiment [5] is MCF7 breast.
In experiment [6] the test system is HCT-116 colon.
Experiment [7] relates to HCC-2998 colon.
Experiment [8] relates to KM12 colon.

Take `COc1cc(Cn2c(-c3ccccc3)cc3c2-c2oncc2CC3)cc(OC)c1OC`: the growth in experiment [1] was 38.1%; in experiment [2], 41.2%; in experiment [3] it was -58.1% (active); in experiment [4], 24.3%; in experiment [5], 14.1%; in experiment [6] it was 25.3%. Further, the growth in experiment [7] was 42.7%; in experiment [8] it was 26.2%.

For the compound `CCN(CC)c1ccc2nc3c4ccccc4c(=O)cc-3n(-c3ccccc3)c2c1`, the growth in experiment [1] is -7.93% (active); in experiment [2] it was -21.7% (active); in experiment [3], -36.3% (active); in experiment [4], 7.92% (active); in experiment [5], -7.24% (active); in experiment [6] it was -31.7% (active). The results for the growth in experiment [7] and in experiment [8] were -6.62% (active) and -5.68% (active), respectively.

`N=c1n(Cc2ccccc2)c(N)cc(=O)n1Cc1ccccc1`: the growth is 26.7% in experiment [1]; 3.02% (active) in experiment [2]; 37.2% in experiment [3]; 20.7% in experiment [4]; 23.4% in experiment [5]; 8.12% (active) in experiment [6]. The values for the growth in experiment [7] and in experiment [8] were 67.4% and 39.2%, respectively.

`[O-]/[N+](=C\c1ccccc1)CC1(O)CCCCC1`: the growth in experiment [1] was 106%; in experiment [2], 111%; in experiment [3], 100%; in experiment [4], 94.2%; in experiment [5], 92.7%; in experiment [6], 117%. Also, the growth was 115% in experiment [7] and 100% in experiment [8].

For `Cc1cc2nc3c(=O)[nH]c(=O)nc-3n(CC=O)c2cc1C`, the growth in experiment [1] was 100%; in experiment [2], 113%; in experiment [3], 92.2%; in experiment [4], 99.9%; in experiment [5], 99%; in experiment [6] it was 106%. Moreover, the values for the growth in experiment [7] and in experiment [8] were 111% and 107%, respectively.

With `CC(=O)Nc1ccc(Cl)cc1Cl`, the growth in experiment [1] is 103%; in experiment [2] it was 120%; in experiment [3], 96%; in experiment [4], 116%; in experiment [5], 100%; in experiment [6] it was 105%. For the same compound, the results for the growth in experiment [7] and in experiment [8] were 106% and 112%, respectively.

`CC(C)=CCC[C@H](C)c1ccc(C)c2c1OCN(CCO)C2`: the growth in experiment [1] is 70%; in experiment [2], 95.8%; in experiment [3], 101%; in experiment [4] it was 100%; in experiment [5], 83.9%; in experiment [6], 71.8%. The growth is 84.4% in experiment [7] and 103% in experiment [8].

Turning to `Oc1[nH]c2ccccc2c1/C=c1/ccc2c(c1)N=C(c1ccc(C(F)(F)F)cc1)N=2`, the growth in experiment [1] was 35.1%; in experiment [2], 43.3%; in experiment [3], 32.5%; in experiment [4] it was 63.7%; in experiment [5], 37%; in experiment [6], 39.5%. Also, the growth in experiment [7] was 61.4%; in experiment [8] it was 31.6%.

On to `CNCc1cccc2c1OCCOCCOCCC(C)S(=O)(=O)c1ccc(cc1)-c1cnc(N)c(n1)C(=O)N2` (stereo not drawn), for which the growth was 32.8% in experiment [1]; 43.9% in experiment [2]; 42.8% in experiment [3]; 27.6% in experiment [4]; 37.9% in experiment [5]; -2.15% (active) in experiment [6]. Also, the growth is 79% in experiment [7] and 47.5% in experiment [8].

As to `Clc1cc(Br)ccc1-c1ccc(CNCC2CCNCC2)o1`, the growth in experiment [1] was 43.8%; in experiment [2], 77.9%; in experiment [3], 52.9%; in experiment [4], 24.5%; in experiment [5] it was 39.7%; in experiment [6], 40.9%. In addition, the growth in experiment [7] was 88.2%; in experiment [8], 53.9%.

For `CC[C@H](Nc1nc(N)nc(C2CC2)c1C#N)c1nc2cccc(NCc3ccc(C(=O)NO)cc3)c2c(=O)n1-c1ccccc1`, the growth is -5.53% (active) in experiment [1]; 33.3% in experiment [2]; 7.07% (active) in experiment [3]; 11.6% in experiment [4]; 4.25% (active) in experiment [5]; -59.8% (active) in experiment [6]. In addition, the growth in experiment [7] was 0.531% (active); in experiment [8], 8.71% (active).

Consider `N#Cc1c(N)c(C(=O)c2ccc3c(c2)OCCO3)n2c1CCCC2`, for which the growth in experiment [1] was 29.2%; in experiment [2], 52.9%; in experiment [3], -48.8% (active); in experiment [4] it was 19.3%; in experiment [5], 18.1%; in experiment [6], 18.6%. Besides, the growth is 59.6% in experiment [7] and 24.1% in experiment [8].

Regarding `CNC(=O)c1cc(Oc2ccc(NC(=O)c3nc(S(C)(=O)=O)n(C)c3-c3ccc(F)cc3)cc2)ccn1`, the growth in experiment [1] is 61.5%; in experiment [2] it was 80.6%; in experiment [3], 79.4%; in experiment [4], 72.1%; in experiment [5], 79%; in experiment [6] it was 64.2%. For the same compound, the results for the growth in experiment [7] and in experiment [8] were 93.8% and 21.9%, respectively.

On to `CCOC(=O)C(Nc1ccccc1)C(=O)OCC`, for which the growth in experiment [1] is 102%; in experiment [2], 95.1%; in experiment [3] it was 110%; in experiment [4], 111%; in experiment [5], 95.8%; in experiment [6] it was 101%. Further, the growth in experiment [7] is 103%; in experiment [8], 115%.

As for `COc1ccc(-c2nc3ccc(Cc4ccc5nc(-c6ccc(OC)cc6)[nH]c5c4)cc3[nH]2)cc1`, the growth in experiment [1] is 20.8%; in experiment [2] it was 84.5%; in experiment [3], 35.3%; in experiment [4], 31.2%; in experiment [5] it was -13.5% (active); in experiment [6], 39.4%. Besides, the growth in experiment [7] was 35.8%; in experiment [8], 49.1%.

As for `Cc1c(O)c(=O)n(-c2ccccc2)n1C`, the growth in experiment [1] was 99.5%; in experiment [2] it was 109%; in experiment [3], 109%; in experiment [4] it was 114%; in experiment [5], 101%; in experiment [6], 109%. In addition, the growth in experiment [7] is 97.3%; in experiment [8], 105%.
